Measurements published in PubChem BioAssay (NCATS).
Records with an inconclusive call do not appear. Unmarked numbers belong to inactive results. Activity calls are given as the source filed them. Calls come from the whole dose curve; as a rule, active = well fitted cell-killing curve with a large enough effect; inconclusive = small, poorly fitted or top-dose-only effect, or effect the other way; inactive = flat fitted curve, though single readings scatter. Where a SMILES comes first, the peptide text is derived from it.

test system: C33A; test: Primary qHTS to identify gynecologic anti-cancer compounds using libraries of approved drugs and bioactive compounds (AID 1345084); details: Gynecologic cancer cell panel viability, ATPlite luminescence, 48 h; series mostly up to 57.5 µM; activity change, negative = cytotoxicity: at the top concentration; note: nearly all actives have a fitted effect of over 55% in size
How it was run: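 Five-concentration response, 48 h; readout is ATP-driven luciferase luminescence.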
% is set by controls: 0 for no effect and ±100 for the full control effect.

| Structure (SMILES) | activity change, negative = cytotoxicity | Potency |
| --- | --- | --- |
| Nc1nc(CC(=O)Nc2ccc(CCNCC(O)c3ccccc3)cc2)cs1 (centres undefined) | -10.4% |  |
| COc1ccc([C@@H]2N[C@H](C(=O)O)Cc3c2[nH]c2ccccc32)cc1CN1CCN(c2ccccc2F)CC1 | 4.69% |  |
| CC1NC(=O)CNC(=O)C(C(C)C)NC(=O)C2CCCN2C(=O)C(C(C)C)NC(=O)C(Cc2c[nH]c3ccccc23)NC1=O (centres undefined) (cyclo(GAWVPV); configuration not given here) | 4.35% [at 25.3 µM] |  |
| CC(C)(C)c1cc(CN2CCN(CC(O)c3ccc(Cl)cc3)CC2)cc(C(C)(C)C)c1O (centres undefined) | 12.2% |  |
| CC[C@@H](c1ccc(F)c(F)c1)n1c(C(=O)OC)c(-c2ccno2)[nH]c1=S | 2.04% |  |
| O=C(O)C[C@H]1CCC(=O)[C@@H]1C/C=C\CCOC1OC(CO)C(O)C(O)C1O (some centres undefined) | 7.08% [at 38.5 µM] |  |
| N#Cc1ccc2[nH]c(O)c(-c3ccc(CN4CCOCC4)cn3)c2c1 | 15% |  |
| C=Cc1cc(O)cc2nc(-c3ccc(O)c(F)c3)oc12 | -2.45% |  |
| COc1ccc(C(OC2OC(CO)C(O)C(O)C2O)C(C)O)cc1 (centres undefined) | 1.7% [at 38.5 µM] |  |
| CC1CCC2(C(=O)OC3OC(COC4OC(CO)C(O)C(O)C4O)C(O)C(O)C3O)CCC3(C)C(=CCC4C5(C)CCC(O)C(C)(C(=O)O)C5CCC43C)C2C1(C)O (centres undefined) | -3.16% [at 11.6 µM] |  |
| Cc1cc(N2CCCCC2)nc2ccccc12 | 8.17% |  |
| C=CC1(C)CC2=CCC3C(C)(C(=O)O)CCCC3(C)C2CC1OC(C)=O (centres undefined) | 5.86% [at 38.5 µM] |  |
| Cc1cc(Nc2ncc(Cl)c(Nc3ccccc3S(=O)(=O)C(C)C)n2)c(OC(C)C)cc1C1CCNCC1 | -1.42% |  |
| CCn1c2ccccc2c2cc(CNC)ccc21 |  | inactive |
